Assay results as given in PubChem BioAssay AID624037 (The Scripps Research Institute Molecular Screening Center, 2012).
Among all 360,000 compounds or so, about 700 (0.19%) were called active. The sample holds actives, similar compounds and a random draw of the others, so the mix is not that of the screen. Values without a mark were called inactive.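 How the source made its calls: active means activation above the run's mean over test compounds plus 3 SD (cut at about 23% in these data); inactive means the rest.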

molecular target: Muscarinic acetylcholine receptor M5 (Homo sapiens) (UniProt P08912); test: human M5 muscarinic receptor agonists, primary screen, CHO-K1 cells, Fluo-8 calcium fluorescence (AID 624037); conditions: CHO-K1 hM5 cells, at 3 µM, active compounds read high, 0% DMSO wells, 100% maximal acetylcholine response;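 further: signal is peak over basal fluorescence ratio across the kinetic read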
Sequence (P08912 whole entry, looked up): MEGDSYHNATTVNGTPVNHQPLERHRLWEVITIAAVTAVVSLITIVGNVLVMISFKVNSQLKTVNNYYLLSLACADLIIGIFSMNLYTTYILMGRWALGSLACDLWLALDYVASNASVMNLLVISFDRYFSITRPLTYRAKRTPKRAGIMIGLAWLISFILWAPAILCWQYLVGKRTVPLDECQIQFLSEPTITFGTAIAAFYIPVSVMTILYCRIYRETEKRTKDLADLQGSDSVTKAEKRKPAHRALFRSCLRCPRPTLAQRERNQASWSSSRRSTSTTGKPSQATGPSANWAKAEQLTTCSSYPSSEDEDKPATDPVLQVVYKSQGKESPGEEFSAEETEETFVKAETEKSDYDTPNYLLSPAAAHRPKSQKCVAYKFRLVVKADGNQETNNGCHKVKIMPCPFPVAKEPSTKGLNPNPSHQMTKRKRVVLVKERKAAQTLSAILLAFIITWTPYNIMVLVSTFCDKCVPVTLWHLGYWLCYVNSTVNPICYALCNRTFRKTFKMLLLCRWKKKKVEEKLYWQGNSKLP

Compound | activation
O=C(/C=C/Nc1ccc(S(=O)(=O)Nc2cnc3ccccc3n2)cc1)c1cccnc1 | -3.4%
CC(C)(C)OC(=O)C[C@@H]1C/C=C\C[C@@H](CC(=O)NCCO)C(=O)N[C@H](Cc2c[nH]c3ccccc23)COC1=O | -0.08%
Cc1cc(C)c2c(c1)cc(C)c1nnc(SCC(=O)Nc3cc(C)on3)n12 | 3.15%
CCCCC[C@H]1CN(C2CCCCC2)C(=O)[C@@H]1CC(=O)NCc1ccc(OC)cc1 | -4.19%
CCC(C)(C)NC(=O)CN(C(=O)CCC(=O)Nc1nccs1)c1ccc2c(c1)OCO2 | -2.1%
CC(C)[C@H](NC(=O)N1CC(=O)Nc2ccccc21)C(=O)N[C@@H](Cc1c[nH]c2ccccc12)C(=O)O | 1.96%
COc1cc(/C=C2/SC(=S)N(Cc3ccccc3)C2=O)cc(OC)c1O | 24.1% (active)
C[C@H]1COC(=O)[C@H](CC(=O)OC(C)(C)C)C/C=C\C[C@@H](CC(=O)N[C@H](CO)Cc2ccccc2)C(=O)N1 | 0.74%
CCCS(=O)(=O)N1CCN(C(=O)c2cccs2)CC1 | 2.49%
Cc1cc(NC(=O)Nc2ccccc2[N+](=O)[O-])no1 | -2.19%
CC(C)(C)N(Cc1ccccc1)C(=O)c1ccncc1 | -0.8%
CC(=O)C[C@@H]1OC[C@H](CO)N1S(=O)(=O)c1ccc(C)cc1 | 4.39%
O=C(CCN1C(=O)[C@H]2CC=CC[C@H]2C1=O)NCc1nc(-c2ccccc2)no1 | 0.28%
c1ccc2c(c1)OCC(CNc1ncnc3nc[nH]c13)O2 (stereo not given) | 108% (active)
COc1cccc(CNc2nc(NCc3cccs3)nc3ccsc23)c1 | 27.2% (active)
NS(=O)(=O)c1cccc(NC(=O)CC23CC4CC(CC(Br)(C4)C2)C3)c1 | -1.18%
CN1C(=O)c2cccc3c(N)ccc(c23)C1=O | 45.7% (active)
O=[N+]([O-])/C=C1\CCCCCN1 | -0.84%
CCN(CC)c1ccc(NC(=O)CN2C(=O)NC3(CCc4ccccc43)C2=O)cc1 (stereo not given) | 2.57%
CN(C(=O)CN(CCO)CC(=O)N(C)C(C)(C)Cc1ccccc1)C(C)(C)Cc1ccccc1 | 39.7% (active)
CCOC(=O)C1=C(CC)OC(N)=C(C#N)C1c1ccc(F)cc1F (stereo not given) | -0.33%
O=C(O)c1ccc2c(=O)n3c(nc2c1)/C(=C/c1ccc(OC(F)F)cc1OC(F)F)CC3 | -3.87%
CC12CN3CC(C)(CN(C1)C3c1ccc(Cl)cc1Cl)C2=O (stereo not given) | 0.42%

Compound | activation
Cn1cccc1C(C#N)c1ccccc1C#N (stereo not given) | -3.67%
COc1ccccc1C(=O)Oc1ccc(N2C(=O)CCC2=O)cc1 | -1.29%
CCCCN(C)CCNC(=O)CSCc1ccc(C)cc1 | -6.02%
CC(C)C[C@H]1CNC(=S)N1C[C@H]1CCCN1C[C@H](Cc1ccc(O)cc1)N1C[C@H](Cc2ccc(O)cc2)N(CC2CCCCC2)C1=S | -1.54%
CN(C)c1ccc(C(CNC(=O)c2ccc(F)cc2)c2c[nH]c3ccccc23)cc1 (stereo not given) | -4.52%
CCCCC(=O)NNC(=S)NC(=O)C(c1ccccc1)c1ccccc1 | 76.2% (active)
COC(=O)c1ccc(OC(=O)c2nn(C)cc2Cl)c(OC)c1 | -3.16%
O=C(Cn1cc(C(=O)C2CC2)c2ccccc21)Nc1ccccc1Cl | 1.64%
COc1cc(N2C(=O)CC3(CCCC3)CC2=O)cc(OC)c1OC | 1.4%
Cc1ccc(C)c(NS(=O)(=O)c2ccc(OCC(=O)NCc3cccnc3)cc2)c1 | -1.65%
O=C(COC(=O)Cc1ccc(Br)cc1)Nc1ccc(N2CCOCC2)cc1 | 4.95%
Cc1ccc(C(=O)N(CC(=O)NC2CCCC2)c2ccc(F)cc2)s1 | -2.46%
COc1ccc(NC(=O)CN2C(=O)COc3ccc(S(=O)(=O)N4CCOCC4)cc32)c(OC)c1 | 0.4%
CC(C)[C@H](NC(=O)Nc1ccc(S(N)(=O)=O)cc1)C(=O)O | -2.17%
C=CCC(NC(=O)Cc1ccccc1)C(=O)NCCC (stereo not given) | 1.37%
COc1ccc(N2C(=O)C3C(C2=O)C(C(=O)c2ccccc2)N2CCCC32)cc1 (stereo not given) | 1.81%
COC(=O)CSc1snnc1-c1ccc(Cl)c(Cl)c1 | -7.41%
O=C(/C=C(O)/C=C/c1ccc(O)cc1)/C=C/c1ccc(O)cc1 | 156% (active)
c1ccc(C(=NNc2nc3ccccc3s2)c2ccccn2)cc1 | 58.8% (active)
Cc1cc(=O)oc2c3c(cc(OCC(=O)NCCC(=O)N[C@@H](C)C(=O)O)c12)OC(C)(C)CC3 | -2.41%
COCC1CCCN(C(=O)c2ccc3oc(C(C)C)nc3c2)C1 (stereo not given) | -5.48%
CC/C(=N\NC(=O)c1c(C)nc2ccccn12)c1ccc(Cl)cc1 | -4.55%
Cc1nc(-c2ccc(Cl)cc2)sc1C1(C)CC(c2ccccc2F)=NO1 (stereo not given) | -0.32%

Compound | activation
Cc1csc(=O)n1CC(=O)OCC(=O)N(CC(C)C)c1c(N)n(Cc2ccccc2)c(=O)[nH]c1=O | 3.34%
Cc1nn(C)cc1N1C(=O)c2cccc3c(N)ccc(c23)C1=O | 91.9% (active)
N#CC1(Nc2ccc3c4c(cccc24)CC3)CCCCC1 | 37.2% (active)
CCOC(=O)c1sc(NC(=O)CSc2nc(C)cc(C(F)(F)F)n2)c(C#N)c1C | -3.97%
Cc1ccc(S(=O)(=O)N2CCCC2CO)cc1 (stereo not given) | 1.95%
Cc1ccccc1NC(=S)NC(=O)Cc1ccc(Cl)cc1 | 25.7% (active)
Cc1cccc(C)c1NC(=O)CNC(=O)Cc1ccc(Br)cc1 | -2.94%
N#CC1(Nc2ccc(-c3ccc(Cl)cc3)cc2)CCCC1 | -3.18%
COc1cc(Cl)c(S(=O)(=O)n2cnc(C)c2)cc1Cl | 0.51%
O=C(Cn1nc(Cc2cccnc2)c2ccccc2c1=O)NCC1COc2ccccc2O1 (stereo not given) | 1.51%
CNC(=O)C1CN(C(=O)c2cccc(S(=O)(=O)N3CCc4ccccc43)c2)c2ccccc2O1 (stereo not given) | 2.34%
Cc1nc(C(=O)Nc2ccc(Cl)cc2)sc1C1(C)CC(c2ccccc2)=NO1 (stereo not given) | 1.09%
O=c1[nH]oc(O)c1-c1ncc(C(F)(F)F)cc1Cl | -1.47%
COc1ccc(SCCN2CCN(CC(C)C)CCC2=O)cc1 | 1.8%
O=C(Nc1cccc(Cl)c1)c1cc(S(=O)(=O)N2CCCCC2)c[nH]1 | 4.63%
Cc1ccc2c(c1)C(O)(CC(=O)c1cccc(-n3cccc3)c1)C(=O)N2 (stereo not given) | 3.01%
C/C=C/c1ccc(OCC(=O)OCC(=O)Nc2c(C)nn(-c3ccccc3)c2C)c(OC)c1 | 0.8%
COc1ccc(NS(=O)(=O)c2ccc(C)c(C(=O)NNC(=O)c3csc(N4CCOCC4)n3)c2)cc1 | -2.51%
Cc1cc2c(cc1S(=O)(=O)CCC(=O)NCc1ccccc1)OCC(=O)N2 | 0.35%
COc1ccc(-n2c(C)csc2=S)cc1 | -0.99%
Nc1nc2c(ncn2[C@@H]2O[C@H](CNCc3ccc(OCCCN4CCOCC4)cc3)[C@@H](O)[C@H]2O)c(=O)[nH]1 | 0.62%
CN(C)c1ccc(/C=C2\NC(=S)N(Cc3ccccc3)C2=O)cc1 | 41.4% (active)
Cc1ccsc1C(=O)NNC(=O)COc1ccc(Br)cc1 | 2.78%

Compound | activation
Clc1ccc(C2=CSC3=Nc4cccc5cccc(c45)N23)cc1 | -0.82%
O=C(NCCSc1ncc(-c2ccccc2)[nH]1)c1ccco1 | -1.14%
CC(=O)Nc1cccc(-c2cc3nc(NCc4cccnc4)n(C)c(=O)c3s2)c1 | 0.81%
Cc1c(NC(=O)COC(=O)/C=C/c2cccc(F)c2)c(=O)n(-c2ccccc2)n1C | 0.67%
Nc1c(C(=O)c2cccs2)sc2nsc(SCCN3CCCCC3)c12 | 121% (active)
C=CC[n+]1c(-c2ccc(C)cc2)csc1NNC(=O)Nc1ccccc1 | 0.82%
CN(C)/C=C/C(=O)c1cnc2sccn2c1=O | -2.29%
COCCNc1ccc(-c2n[nH]c(=O)c3ccccc23)cc1[N+](=O)[O-] | -2.62%
Cc1cc(C)cc(NC(=O)N(C)Cc2ccccc2)c1 | -2.57%
COc1cccc(C(=O)NNC(=O)/C=C/c2ccccc2)c1 | -2.95%
Nc1ccc2c(c1)C(=Cc1cccnc1)c1ccccc1-2 | -7.37%
CC(=O)OCCC(C)C | 1.99%
O=C(Cc1ccc(Cl)cc1)NC(=S)Nc1ccccc1O | 75.2% (active)
CCCC(C)C(=O)Nc1ccc(NC(C)=O)cc1 (stereo not given) | 0.87%
Cc1ccc(S(=O)(=O)N2C[C@H]3n4c(=O)ccc(=O)n4C[C@H](OC(=O)NC4CCCC4)[C@@]3(O)C2)cc1 | 0.5%
CCCCOC(=O)Nc1nccs1 | 1.28%
CC(C)C[C@H](NC(=O)NCCc1ccc(Cl)cc1)C(=O)O | -0.97%
COc1ccccc1C(=O)NC(CCSC)C(=O)NNC(=O)c1csc(N2CCOCC2)n1 (stereo not given) | -2.2%
CCN(CC)CCCNC(=O)c1ccc2c(=O)n(Cc3ccc4c(c3)OCO4)c(=S)[nH]c2c1 | -16.7%
O=[N+]([O-])c1cc(C(F)(F)F)ccc1NCCc1ccncc1 | -2.99%
Cc1nnc(SCC(=O)Nc2ncc3c(n2)CC(C)(C)CC3=O)s1 | -1.69%
